Compounds with a hit are over-represented: about 11% of the library has one in this group of screens.
Luciferase inh – inhibitors of firefly (Photinus pyralis) luciferase. P08659. purified P. pyralis luciferase, luminescence, biochemical. Potency, µM (highest dose often 115 µM), actives largely listed as inhibitors. 2.5% of 76,000 active. AID 1347043; also: nearly all actives have a fitted effect of over 65% in size
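FLuc 10nM, D-luciferin 10uM, ATP 10uM, Mg acetate 10mM, Tris acetate pH 7.5, Tween/BSA; cpd qHTS; enzyme added last; CCD luminescence.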
HEK293 tox – cytotoxic compounds in HEK 293 cells; Potency, µM (top dose mostly 115 µM), without a hit: at the highest dose activity change, negative = cytotoxicity, actives largely listed as inhibitors; HEK 293 viability, ATP luminescence (CellTiter-Glo), 48-72 h; AID 1345083; 6.6% of 94,000 active; also: nearly all actives have a fitted effect of over 60% in size
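Cytotoxicity was scored by loss of ATP-coupled luminescence (CellTiter-Glo) in HEK 293 cells. Compound treatment ran 48 or 72 hr at 37 degree Celsius, 5% CO2, 95% humidity.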
NIH3T3 tox – cytotoxic compounds in NIH 3T3 cells; NIH 3T3 viability, CellTiter-Glo ATP luminescence, 48-72 h; Potency, µM (series often up to 96.7 µM), inactives show at the top dose activity change, negative = cytotoxicity, actives largely listed as inhibitors; 4.3% of 94,000 active; also: nearly all actives have a fitted effect of over 55% in size
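First NIH 3T3 cells are plated at 400 cells/well; next compound is pinned in; then plates incubate 48 or 72 hr at 37 °C; finally CellTiter-Glo is added and luminescence read after 10 min.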
hNpr1 antagonist – blocks ANP-stimulated signaling of human Npr1 receptor; Potency, µM (highest dose often 46.3 µM), without a hit: at the top dose activity change, negative = inhibition, actives largely listed as inhibitors; 1.6% of 76,000 active; P16066; AID 1347048; HEK293 hNpr1 GloSensor cGMP, ANP-stimulated luminescence; calls by dose curve; also: nearly all actives have a fitted effect of over 60% in size
Target sequence (P16066 whole entry, looked up): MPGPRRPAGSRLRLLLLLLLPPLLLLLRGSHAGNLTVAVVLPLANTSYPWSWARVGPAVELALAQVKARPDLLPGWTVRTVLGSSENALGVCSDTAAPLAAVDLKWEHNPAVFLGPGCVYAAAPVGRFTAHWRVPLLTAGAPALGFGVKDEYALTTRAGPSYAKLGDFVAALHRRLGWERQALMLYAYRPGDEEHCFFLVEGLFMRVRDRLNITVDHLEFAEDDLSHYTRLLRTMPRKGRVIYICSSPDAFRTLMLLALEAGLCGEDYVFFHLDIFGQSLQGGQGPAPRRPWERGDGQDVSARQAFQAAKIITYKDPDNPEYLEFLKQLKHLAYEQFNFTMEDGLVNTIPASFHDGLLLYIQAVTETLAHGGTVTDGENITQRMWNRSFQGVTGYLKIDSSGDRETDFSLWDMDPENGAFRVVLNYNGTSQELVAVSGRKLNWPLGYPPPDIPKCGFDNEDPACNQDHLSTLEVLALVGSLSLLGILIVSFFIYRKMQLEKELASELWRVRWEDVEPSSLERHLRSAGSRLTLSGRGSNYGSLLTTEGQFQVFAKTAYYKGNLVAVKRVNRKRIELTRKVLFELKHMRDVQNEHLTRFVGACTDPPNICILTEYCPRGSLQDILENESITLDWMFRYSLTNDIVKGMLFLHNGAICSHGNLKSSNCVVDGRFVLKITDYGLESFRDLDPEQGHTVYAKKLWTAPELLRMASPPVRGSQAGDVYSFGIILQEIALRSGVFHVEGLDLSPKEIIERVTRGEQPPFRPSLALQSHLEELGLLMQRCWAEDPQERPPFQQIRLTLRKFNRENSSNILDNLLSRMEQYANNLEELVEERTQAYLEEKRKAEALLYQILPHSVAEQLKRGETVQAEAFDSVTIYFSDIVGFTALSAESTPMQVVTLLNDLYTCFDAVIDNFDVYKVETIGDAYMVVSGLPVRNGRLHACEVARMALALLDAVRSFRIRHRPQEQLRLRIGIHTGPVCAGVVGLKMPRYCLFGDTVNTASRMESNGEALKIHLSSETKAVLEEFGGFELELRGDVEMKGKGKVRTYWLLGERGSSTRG
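Compound pre-incubated 30 min at room temperature on GloSensor-loaded HEK293 cells stably carrying hNpr1 and the pGS-40F cGMP biosensor. Stimulation uses hNppA at 0.1 nM final; luminescence is taken at baseline and 20 min post-agonist.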
The depositor's hits bear a star; i = inactive; ? = inconclusive; . = not tested or not shown; [ ] = remark or other dose. Unless noted, calls follow the shape of the dose curve; as a rule, active = well fitted curve in the direction sought with a large enough effect; inconclusive = small, poorly fitted or top-dose-only effect, or another doubt; inactive = no such curve, though single readings can be large; an effect the other way counts as inactive or inconclusive. % is scaled to controls: 0 for no effect and ±100 for the full control effect; potency is read from the fitted curve at half-maximal effect.

SMILES | Luciferase inh | HEK293 tox | NIH3T3 tox | hNpr1 antagonist
Cn1nc(C2CCCCC2)cc1[C@H]1CN2CC[C@H]1C[C@@H]2CNC(=O)c1ccc2c(c1)OCO2 | i | ? | ? | -2%
Cn1nc(-c2ccccc2)cc1[C@H]1CN2CC[C@H]1C[C@@H]2CNC(=O)c1cccs1 | i | ? | ? | 3%[70.6 µM]
CCOC(=O)[C@H]1CN(C(=O)c2ccc(SC)cc2)[C@]2(C)C(=O)N(C)c3ccccc3[C@H]12 | . | ? | -27%[46.1 µM] | .
Cc1cc(C(F)(F)F)nn1CC(=O)N1[C@H]2CC[C@@H]1c1cnc(-c3ccc(F)cc3)nc1C2 | i | -6% | -20% | -3%
CC(C)CN1Cc2ccccc2-n2ccnc2C12CCN(C(=O)c1ccco1)CC2 | i | 45µM* | ? | -15%
CCC(CC)c1cc([C@H]2CN3CC[C@H]2C[C@@H]3CNC(=O)COC)nc(-c2ccncc2)n1 | i | -14% | ? | 3%
COc1ccc(NC(=O)OC[C@H]2C[C@@H]3CCN2C[C@@H]3c2cc(-c3ccc(N(C)C)cc3)nc(C)n2)cc1 | i | 18µM* | 16µM* | -14%
COc1cc2c(cc1OCc1ccccc1)N(C(=O)c1cnn(C)c1)CC21CCN(C)CC1 | i | ? | ? | -1%
Cc1ncc2c(n1)C[C@@H]1CC[C@H]2N1C(=O)c1cccs1 | i | 1% | -5% | -3%
COc1cc2c(cc1OCC1CC1)NC(=O)C21CCN(c2cnccn2)CC1 | i | ? | -9%[138 µM] | -1%[70.6 µM]
COc1cc2c(cc1OCC1CCCC1)N([S+](=O)([O-])c1ccc(Oc3ccccc3)cc1)CC21CCN(CC(=O)O)CC1 | i | ? | ? | 0%
Cc1nc(-c2ccccc2)cc([C@H]2CN3CC[C@H]2C[C@@H]3CNS(C)(=O)=O)n1 | i | -21%[172 µM] | ? | -9%[70.6 µM]
COc1ccc(CNC[C@H]2C[C@@H]3CCN2C[C@@H]3c2cc(C3CCCCC3)nn2C)cc1 | i | 32µM* | 28µM* | 3%[70.6 µM]
O=C1NC2(CCCN(Cc3ccncc3)C2)COc2ccccc21 (stereo unspecified) | i | 71µM* | 32µM* | -18%[70.6 µM]
Cc1ncc2c(n1)C[C@@H]1CC[C@H]2N1C(=O)Nc1ccc2c(c1)OCCO2 | 32µM* | i | 4% | 5%
COCC(=O)N1CC[C@@H]2COCCN(Cc3cccnc3)[C@@H]2C1 | . | i | -1% | .
CC(=O)Nc1ccc(S(=O)(=O)NC[C@H]2C[C@@H]3CCN2C[C@@H]3c2cc(-c3ccc(N(C)C)cc3)nc(C)n2)cc1 | ? | 22µM* | 25µM* | -2%
COc1cc2c(cc1Oc1ccccc1)NC(=O)C21CCN(C(=O)Cc2ccccc2)CC1 | i | 40µM* | ? | ?
COc1cc2c(cc1CCc1ccccc1)N(C(=O)C1CCC(C)CC1)CC21CCN(C(C)=O)CC1 (stereo unspecified) | i | 40µM* | 32µM* | ?
COc1cc2c(cc1OCC1CC1)NC(=O)C21CCN(c2ncc(C(C)C)cn2)CC1 | i | 100µM* | 79µM* | 6%[70.6 µM]
COc1ccc(-c2cc([C@H]3CN4CC[C@H]3C[C@@H]4COC(=O)Nc3ccc(C(C)C)cc3)n(C)n2)cc1OC | i | ? | ? | 0%
COc1cc2c(cc1Oc1cccc(N(C)C)c1)NC(=O)C21CCN(Cc2nccn2C)CC1 | i | ? | -18% | -23%
COc1cc2c(cc1OCc1ccccc1)N([S+](=O)([O-])c1cccc(C)c1)CC21CCN(C)CC1 | i | 28µM* | 22µM* | -2%
Cc1nc(-c2ccccc2Br)cc([C@H]2CN3CC[C@H]2C[C@@H]3CNS(=O)(=O)c2cccs2)n1 | i | 79µM* | 79µM* | 4%
Cn1nc(-c2ccc3ccccc3c2)cc1[C@H]1CN2CC[C@H]1C[C@@H]2CNC(=O)NCc1ccccc1 | i | ? | 18µM* | -12%
SMILES | Luciferase inh | HEK293 tox | NIH3T3 tox | hNpr1 antagonist
CCOC(=O)[C@H]1CN(C(=O)C2CCCC2)[C@]2(C)C(=O)Nc3ccccc3[C@H]12 | . | ? | -17%[46.1 µM] | .
COc1cc2c(cc1Oc1ccccc1)NC(=O)C21CCN(c2nccs2)CC1 | i | ? | -13%[138 µM] | -26%[70.6 µM]
CCOC(=O)[C@H]1CN(C(=O)OCc2ccccc2)[C@]2(C)C(=O)Nc3ccccc3[C@H]12 | . | ? | -24%[46.1 µM] | .
O=c1c(-c2cccs2)ccc2n1C[C@H]1C[C@@H]2CN(Cc2cc3ccccc3o2)C1 | i | 89µM* | ? | -20%[70.6 µM]
COc1cc2c(cc1OC1CCCC1)NC(=O)C21CCN(Cc2cccnc2)CC1 | i | 100µM* | ? | -8%[70.6 µM]
COc1ccccc1NC(=O)Nc1ccc2n(c1=O)C[C@H]1C[C@@H]2CN(C(=O)C(=O)O)C1 | i | -1%[172 µM] | 0%[174 µM] | -1%[70.6 µM]
CC(C)(O)c1cn(C[C@H]2C[C@@H]3CCN2C[C@@H]3C(=O)Nc2ccccc2)nn1 | i | 1%[172 µM] | -12%[174 µM] | 1%[70.6 µM]
CCOC(=O)[C@H]1CN(C(=O)NC2CCCC2)[C@]2(C)C(=O)N(CCOC(C)=O)c3ccccc3[C@H]12 | . | -24%[57.5 µM] | ? | .
COc1cc2c(cc1OCc1ccccc1)N(C(=O)COc1ccccc1C(N)=O)CC21CCN(C)CC1 | i | 40µM* | 22µM* | 4%
CCOC(=O)[C@H]1CN(C(=O)OCc2ccccc2)[C@]2(C)C(=O)N(C)c3ccccc3[C@H]12 | . | ? | -20%[46.1 µM] | .
COc1cc2c(cc1OCc1ccccc1)NC(=O)C21CCN(c2ncc(F)cn2)CC1 | i | -25%[172 µM] | ? | -21%[70.6 µM]
CCCNC(=O)OC[C@H]1C[C@@H]2CCN1C[C@@H]2c1cc(C(CC)CC)nc(-c2ccncc2)n1 | i | ? | 40µM* | ?
CCC(CC)c1cc([C@H]2CN3CC[C@H]2C[C@@H]3CNC(=O)Cc2cccs2)nc(-c2ccncc2)n1 | i | 40µM* | 28µM* | ?
Cn1nc(-c2ccccc2)cc1[C@H]1CN2CC[C@H]1C[C@@H]2CNS(=O)(=O)c1cccs1 | i | ? | ? | -16%[70.6 µM]
COc1ccc(OC)c(S(=O)(=O)NC[C@H]2C[C@@H]3CCN2C[C@@H]3c2cc(-c3cccs3)nn2C)c1 | i | ? | 79µM* | -15%
COc1ccccc1-c1cc([C@H]2CN3CC[C@H]2C[C@@H]3COC(=O)Nc2cccc(C(C)=O)c2)nc(C)n1 | i | 89µM* | ? | -11%
O=C(Nc1ccc2n(c1=O)C[C@H]1C[C@@H]2CN(C(=O)COc2ccccc2)C1)c1cccs1 | i | ? | ? | -6%
Cc1nc(-c2cccs2)cc([C@H]2CN3CC[C@H]2C[C@@H]3CNC(=O)c2ccco2)n1 | i | ? | ? | -11%[70.6 µM]
O=C(NC[C@H]1C[C@@H]2CCN1C[C@@H]2CN1CCN(c2ccc(F)cc2)CC1)Nc1cccc(F)c1 | i | 28µM* | 22µM* | -19%
Cn1nc(-c2ccc3ccccc3c2)cc1[C@H]1CN2CC[C@H]1C[C@@H]2COC(=O)Nc1ccccc1 | ? | 20µM* | 18µM* | -8%
CN1CCN(C(=O)Cc2c[nH]c3ncc(-c4ccccc4Oc4ccccc4)cc23)CC1 | i | 79µM* | ? | ?

Bioassay records as filed in PubChem BioAssay.
